Experimental data from PubChem BioAssay AID1851 (National Center for Advancing Translational Sciences (NCATS), 2009).
Out of some 16,000 compounds screened, about 5,700 (36%) were called active. Roughly 24% stayed inconclusive and do not appear here. Calls come from the whole dose curve; as a rule, active = well fitted curve in the direction sought with a large enough effect; inconclusive = small, poorly fitted or top-dose-only effect, or effect the other way; inactive = no such curve, though single readings can be large or run the other way. The list shows a part of the results.

biological target: Cytochrome P450 1A2 (Homo sapiens) (UniProt P05177); test: Cytochrome panel assay with activity outcomes; conditions: recombinant CYP, pro-luciferin dealkylation, luminescence, p450-cyp1a2; series mostly up to 57.1 µM
Sequence (P05177 whole entry, looked up): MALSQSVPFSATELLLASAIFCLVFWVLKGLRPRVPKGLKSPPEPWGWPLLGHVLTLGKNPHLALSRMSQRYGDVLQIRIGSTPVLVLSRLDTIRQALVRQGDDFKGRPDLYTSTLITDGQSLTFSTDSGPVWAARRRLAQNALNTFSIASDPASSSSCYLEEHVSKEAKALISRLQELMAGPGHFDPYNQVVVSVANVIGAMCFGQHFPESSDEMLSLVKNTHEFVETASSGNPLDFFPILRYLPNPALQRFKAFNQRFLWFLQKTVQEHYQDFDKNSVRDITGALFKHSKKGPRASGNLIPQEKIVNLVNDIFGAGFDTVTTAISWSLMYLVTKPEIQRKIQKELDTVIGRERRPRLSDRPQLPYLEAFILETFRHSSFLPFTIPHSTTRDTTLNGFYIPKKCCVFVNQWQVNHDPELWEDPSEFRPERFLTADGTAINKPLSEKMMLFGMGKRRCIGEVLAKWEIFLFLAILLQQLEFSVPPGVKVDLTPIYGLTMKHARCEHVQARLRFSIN
% is set by controls: 0 for no effect and ±100 for the full control effect.

SMILES | AC50 | activity, negative = inhibition
Clc1ccccc1-c1nccc(-n2ccnc2)n1 | 0.158 µM (active) | 
O=C(O)c1ccc(CNCc2ccccc2)cc1 |  | -10.8% [at 11.4 µM] (inactive)
CNC(=O)c1sc(-c2cccnc2)nc1C | 14.1 µM (active) | 
O=c1ccc(Oc2nc(N3CCOCC3)nc(N3CCOCC3)n2)n[nH]1 | inactive | 
C=C1c2cccc(O)c2C(O)=C2C(=O)[C@@]3(O)C(O)=C(C(N)=O)C(=O)[C@@H](N(C)C)[C@@H]3[C@@H](O)[C@H]12 |  | -1.08% [at 25.6 µM] (inactive)
Cc1cc(-c2n[nH]c(=S)o2)c(C)n1-c1ccccc1 | 14.1 µM (active) | 
CCOc1ccc(OCCOc2ncnc3ccccc23)cc1 | 12.6 µM (active) | 
Cc1ccc(C(=O)C(OC(=O)CNS(=O)(=O)c2ccccc2)c2ccccc2)cc1 (configuration not stated) | inactive | 
CCSc1nnc(-c2ccc(Cl)cc2)c2ccccc12 | 7.08 µM (active) | 
COc1ccc(NC(=O)CSc2nncn2C)c([N+](=O)[O-])c1 | 11.2 µM (active) | 
COc1cccc(C2NC(c3cccc(OC)c3O)C(C)C(=O)C2C)c1O (configuration not stated) | inactive | 
COCC(=O)N(C)c1nnc(-c2ccc([N+](=O)[O-])cc2)s1 | 3.16 µM (active) | 
O=[N+]([O-])c1ccc(/C=N/N/C(=N/c2ccccn2)c2ccccn2)cc1 | 12.6 µM (active) | 
C[C@H](NC[C@H](O)CP(=O)(O)CC1CCCCC1)c1ccc(Cl)c(Cl)c1 | 39.8 µM (active) | 
O=C1C2C3c4ccccc4C(c4ccccc43)C2C(=O)N1c1nc(-c2ccccc2)cs1 (configuration not stated) | inactive | 
CN1CCCC2(CCN(C(=O)c3cccn3C)CC2)C1 | inactive | 
COC(=O)[C@H](CCSC)NC(=O)C/C=C\[C@@H](C)CO |  | 2.44% [at 11.4 µM] (inactive)
COc1cc(/C=N/Nc2snc(SC)c2C#N)cc(OC)c1OC | 4.47 µM (active) | 
COc1ccc(NC(=O)CSc2ccc3c4c(cccc24)C(=O)c2ccccc2-3)cc1 | 1.58 µM (active) | 
CC(=O)N1CCC2(CCCN(c3ccccc3)C2)CC1 | inactive | 
CCCCCn1c(CN2CCN(c3cc(Cl)ccc3C)CC2)nc2c1c(=O)[nH]c(=O)n2C | inactive | 
CCCN(CCC)CCNC(=O)C1CCCN(S(=O)(=O)c2ccc3c(c2)oc(=O)n3C)C1 (configuration not stated) | inactive | 
NS(=O)(=O)c1cccc2c1c([N+](=O)[O-])cc1nc(O)c(O)nc12 | inactive | 
COc1ccc(CCN2CC34C=CC(O3)C(C(=O)NCc3ccccc3)C4C2=O)cc1OC (configuration not stated) | inactive | 
O=S(=O)(c1ccc(Cl)cc1)c1cnc(-c2cccnc2)nc1-c1ccccc1 | inactive | 
c1ccc2c(c1)ncn2-c1ccc(-c2ccnc(-c3ccncc3)n2)cc1 | 0.316 µM (active) | 
COc1ccc(NC(=O)N2CCCC3(CCN(C(=O)c4ccc(OC)cc4)CC3)C2)cc1 | inactive | 
